What was measured:
Type in all cases: functional
[1] = target: Solute carrier family 2, facilitated glucose transporter member 1 (Homo sapiens) (UniProt P11166); assay: ST_JUDE_LEISH: Cytotoxicity at 2uM final concentration against transgenic Leishmania Mexicana promastigotes LmGLUT1 that are glucose transport deficient and complemented with the human glucose transporter GLUT1. Activity is measured by DNA content using SYBR green in vitro
[2] = target: Hexose transporter 1 (Plasmodium falciparum) (UniProt O97467); assay: ST_JUDE_LEISH: Cytotoxicity at 2uM final concentration against transgenic Leishmania Mexicana promastigotes LmPfHT that are glucose transport deficient and complemented with the Plasmodium falciparum hexose transporter. Activity is measured by DNA content using SYBR green in vitro
[3] = target: Glucose transporter (Leishmania mexicana) (UniProt O61059); assay: ST_JUDE_LEISH: Cytotoxicity at 2uM final concentration against transgenic Leishmania Mexicana promastigotes LmGT2 that are glucose transport deficient and complemented with the L. Mexicana glucose transporter 2. Activity is measured by DNA content using SYBR green in vitro

Solute carrier family 2, facilitated glucose transporter member 1 (Homo sapiens), sequence (P11166 whole entry): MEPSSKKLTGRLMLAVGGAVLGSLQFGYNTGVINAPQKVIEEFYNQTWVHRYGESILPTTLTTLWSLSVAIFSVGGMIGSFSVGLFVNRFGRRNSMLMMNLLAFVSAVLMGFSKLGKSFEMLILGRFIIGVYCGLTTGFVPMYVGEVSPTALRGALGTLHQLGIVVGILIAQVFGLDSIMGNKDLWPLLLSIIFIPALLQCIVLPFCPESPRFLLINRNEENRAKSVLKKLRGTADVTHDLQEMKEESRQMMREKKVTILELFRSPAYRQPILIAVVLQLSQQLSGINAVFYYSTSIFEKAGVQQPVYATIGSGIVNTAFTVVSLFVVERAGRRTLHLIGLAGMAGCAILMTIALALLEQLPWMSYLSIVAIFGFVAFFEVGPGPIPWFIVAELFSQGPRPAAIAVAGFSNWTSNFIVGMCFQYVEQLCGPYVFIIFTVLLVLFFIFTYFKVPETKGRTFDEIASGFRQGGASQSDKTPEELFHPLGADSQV

SMILES | inhibition [1] [%] | inhibition [2] [%] | inhibition [3] [%]
CN1CCN(c2cc(-c3cccc(C(F)(F)F)c3)nc(-c3ccncc3)n2)CC1 | 2.69 | 4.44 | -2.16
COc1ccc(C(=O)NCc2ccccc2-c2ccc(C(C)(C)C)cc2)cc1O | 3.25 | 5.39 | 1.49
O=C(NCc1ccccc1)c1ncn(CCCN2CCC(N3CCCC3)CC2)c1-c1ccc(Cl)c(Cl)c1 | -1.45 | -1.01 | -1.08
CC(C)(C)C(=O)Nc1ccccc1Oc1ccc(Cl)cc1 | 5.77 | 4.21 | 5.27
CCCC(CNCc1ccccc1)CNc1cc(=O)c2ccccc2[nH]1 (configuration not stated) | -0.08 | -3.44 | -0.73
CS(=O)(=O)CCNCc1cc(-c2cc3ncnc(Nc4ccc(OCc5cccc(F)c5)c(Cl)c4)c3s2)cs1 | 5.58 | 6.19 | 5.4
COc1ccc(-c2nonc2NC(=O)c2cccc(Cl)c2)cc1OC | 4.3 | 1.03 | 1.34
CCOC(=O)c1ccc(-c2c(C(F)(F)F)noc2-c2cc(CC)c(OC)cc2O)o1 | 3.34 | 2.22 | 1.45
COc1ccc(CCN2CCC(NCc3cccc(N(C)C)c3)CC2)cc1 | -2.94 | 2.54 | -1.51
Cn1nc(-c2ccc(CN[C@@H]3CCc4ccc(O)cc43)cc2)c2cnc(NC3CCCC3)nc21 | 0.66 | -1.03 | -0.55
COc1cccc(-c2ccc3ccnc(N)c3c2)c1 | 4.14 | 4.24 | 2.03
O=c1cc(NCCCNCc2[nH]c3cc(Cl)cc(Cl)c3c2Cn2cccn2)[nH]c2ccccc12 | 0.47 | -1.31 | 1.93
CCn1c(Cc2ccccc2)nnc1Sc1ccc([N+](=O)[O-])c(C#N)c1 | 5.75 | 6.38 | 3.87
Cc1cc(N[C@@H](Cc2ccccc2)C(=O)NCCCOC(C)C)nc(NCC2CCCCC2)n1 | 11.7 | 11.7 | 8.28
CNC(=O)C1Cc2c([nH]c3cc(Cl)ccc23)C2(CCN(CCc3ccccc3)CC2)N1 (configuration not stated) | 0.42 | 1.39 | 1.5
Cc1[nH]c2ccc(-c3ccccc3)cc2c(=O)c1Br | 1.91 | 4.13 | -0.5
Cc1nc(C)c(-c2ccc(Oc3ccc(OC(F)(F)F)cc3)cc2)c(O)c1I | -0.28 | 0.69 | -1.65

SMILES | inhibition [1] [%] | inhibition [2] [%] | inhibition [3] [%]
CCN(CC)CCN(Cc1ccc(-c2ccc(Br)cc2)cc1)C(=O)Cn1c(CCc2cccc(F)c2F)nc(=O)c2ccccc21 | 2.2 | 3.29 | 6.05
COc1ccc(C(=O)N2CCc3cc4nccc(N5CCN6CCC[C@H]6C5)c4cc32)cc1 | 2.59 | 3.64 | 4.3
O=C(NCC1CCN(CC2CCCCC2)C1)c1cc(-c2cccc(C(F)(F)F)c2)cs1 (configuration not stated) | -1.1 | -0.44 | -2.1
Nc1nccc2ccc(-c3ccc(NC(=O)Nc4cc(C(F)(F)F)ccc4F)cc3)cc12 | 0.91 | 4.94 | -0.4
COc1ccc(CNC(=O)c2cnc3c(O)cccc3c2Nc2cccc(NC(=O)c3ccc(Cl)c(Cl)c3)c2)cc1 | 74.7 | 78.8 | 76.6
COc1ccc(-n2nc(C)cc2C(=O)NCc2ccc(-c3c(C)noc3C)cc2)cc1 | 2.56 | 2.4 | -0.58
Cc1c(C(=O)N2CCCC(C(F)(F)F)C2)sc2cccc(F)c12 (configuration not stated) | 8.1 | 6.02 | 5.83
O=C(NCCCCN1CCC(c2ccc3c(c2OCC(O)c2ccc(Cl)cc2)CCCC3)CC1)c1ccc(-c2ccc(C(F)(F)F)cc2)cc1 (configuration not stated) | 0.65 | 1.49 | 0.85
c1ccc(-c2ccc3c(Nc4ccc5[nH]ccc5c4)ccnc3c2)nc1 | -1.13 | 0.56 | -0.96
CC(C)(C)c1ccc(N2C(N)=NC(N)=NC2(C)C)cc1Cl | 9.03 | 7.39 | 5.67
CC(O)C(C)(CO)NCc1ccc2c3c(cccc13)-c1ccccc1-2 (configuration not stated) | 15.7 | 11.2 | 5.35
Cc1cccc(S(=O)(=O)Nc2cccc(CCN3CCC(N4CCCCC4)CC3)c2)c1 | 3.99 | -1.11 | 0.97
COc1ccc(Cc2c(C)nc3nc(N)nc(N)c3c2C)cc1OC | 13.6 | 15 | 12.1
COc1ccc(CNCc2cccc(-c3csc(-c4nc5ccccc5[nH]4)c3)c2)cc1 | -1.65 | -1.34 | 2.49
COc1ccc(Cc2c(Cl)nc3nc(N)nc(N)c3c2C)cc1 | 7.37 | 7.06 | 8.71
Oc1ccccc1Nc1nc(NCc2ccco2)c2ccccc2n1 | 15.3 | 13.6 | 4.56
Cn1c(=N)n(CC(=O)OCc2ccc(OCc3ccccc3)cc2)c2ccccc21 | 2.99 | 2.29 | 1.49
